Screening results from PubChem.
DT40 TDP1 CPT: DT40-hTDP1 cell growth loss with CPT; chicken DT40 Tdp1-/-;hTDP1 cells + 20 nM CPT, ATP luminescence, 48 h; Potency, µM (top dose mostly 46.2 µM), without a hit: at the top dose activity change, negative = growth inhibition, hits mostly inhibitors; 420,000 tested, 12% active; AID 686979; further: nearly all actives have a fitted effect of over 55% in size
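Chicken DT40 Tdp1-/- cells complemented with human TDP1, 400 cells/well, exposed to compounds plus 20 nM camptothecin for at least 48 h at 37 C; viability read as ATP content by CellTiter-Glo luminescence.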
DT40 TDP1 no CPT: qHTS for Inhibitors of human tyrosyl-DNA phosphodiesterase 1 (TDP1): qHTS in cells in absence of CPT; Potency, µM (top dose mostly 46.2 µM), for inactives: at the highest dose activity change, negative = growth inhibition, actives largely listed as inhibitors; DT40 Tdp1-/- hTDP1 cells, no CPT, ATP luminescence, 48 h; 420,000 tested, 15% active; further: nearly all actives have a fitted effect of over 55% in size
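DT40 Tdp1-/-;hTDP1 cells, no CPT (DMSO vehicle only), 400 cells/well; compounds pin-transferred; ≥48 hr, 37 °C; CellTiter-Glo 30 min RT dark, luminescence read.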
KB-V1 MDR tox: KB-V1 MDR subline cytotoxicity. KB-V1 MDR cells viability, CellTiter-Glo, 72 h. Potency, µM (top dose mostly 46.1 µM), usual class: cytotoxic. 400,000 tested, 3.4% active; further: nearly all actives have a fitted effect of over 60% in size
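Luminescent ATP read-out (CellTiter-Glo, 10 min) measures survival of drug-selected KB-V1 MDR cells after 72 h, 37 degrees C compound exposure. Medium: phenol-red-free DMEM, 10% FBS. Values from fitted concentration-response curves.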
HT1080NT lethal: kills 2HG-producing HT-1080-NT fibrosarcoma cells; HT-1080-NT fibrosarcoma viability, CellTiter-Glo ATP luminescence, 48 h; Potency, µM (top dose mostly 46.1 µM), for inactives: at the top dose activity, negative = less viability, actives largely listed as cytotoxic; 360,000 tested, 1.6% active; AID 686970;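 further: NT is the 2HG producing partner of a matched IDH1 knockdown line; 0% = DMSO-treated cells and -100% = media-only wells without cells; nearly all actives have a fitted effect of over 55% in size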
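Read-out is CellTiter-Glo luminescence after 10 minutes at room temperature, following 48 hours' compound treatment of HT-1080-NT cells (750 cells/well, RPMI, 5% FBS, 37 degrees C).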
HT1080 IDH1KD tx: toxicity to HT-1080 IDH1 knockdown cells (counter line) | HT-1080 IDH1 knockdown viability, ATP luminescence, 48 h | Potency, µM (doses to about 46.1 µM), for the others: top-dose activity, negative = toxicity, most hits filed as cytotoxic | 360,000 tested, 2% active | AID 686971;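 further: 0% = DMSO wells and -100% = cell-free medium wells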
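HT-1080-IDH1KD cells (IDH1 knocked down), 750/well in RPMI with 5% FBS, treated with compound 48 h at 37 degrees C. Viability by CellTiter-Glo luminescence, normalised to DMSO and no-cell wells; concentration-response curves classed.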
KB-3-1 tox: kills parental KB-3-1 adenocarcinoma cells | Potency, µM (titrated, usually from 46.1 µM), hits mostly cytotoxic | KB-3-1 viability, CellTiter-Glo ATP luminescence, 72 h | 400,000 tested, 1.4% active | AID 1347075; further: nearly all actives have a fitted effect of over 60% in size
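Parental KB-3-1 adenocarcinoma cells in phenol-red-free DMEM with 10% FBS were pin-treated with compounds at several concentrations, incubated 72 h at 37 °C, and viability read by CellTiter-Glo luminescence; concentration-effect curves were fitted after normalization.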
Active calls of the source: *; i = inactive; ? = inconclusive; . = not tested or not shown; [ ] = remark or other dose. Hits are enriched below; roughly 19% of the tested compounds scored in any of these assays. The call rests on the fitted dose curve; in most records, active means well fitted curve in the direction sought with a large enough effect; inconclusive means small, poorly fitted or top-dose-only effect, or another doubt; inactive means no such curve, though single readings can be large; an effect the other way counts as inactive or inconclusive. Unless noted, on the % scale 0 is the no-effect control and ±100 the full control effect; potency means the concentration at half of the fitted maximal effect.

SMILES	DT40 TDP1 CPT	DT40 TDP1 no CPT	KB-V1 MDR tox	HT1080NT lethal	HT1080 IDH1KD tx	KB-3-1 tox
CCN(CC)C(=O)Cn1cc(C(=O)C(=O)N(CC)C2CCCCC2)c2ccccc21	?	?	.	14%	11%	.
COc1ccc(N(CC(=O)N2CCCCC2)S(=O)(=O)c2ccc(OC)c(OC)c2)cc1	-5%	-4%	i	.	.	i
O=C(NCCN1CCOCC1)C1CC(=O)N(c2ccc(Cl)cc2)C1 (stereo unspecified)	1%	-21%	?	10%	6%	i
COc1cccc(OCCOc2ccc(/C=C3\C(=N)N4N=C(S(C)(=O)=O)SC4=NC3=O)cc2OC)c1	-13%	-3%	i	2%	0%	i
O=C(CSc1nc2ccccc2n1Cc1ccc(F)c(Cl)c1)N1CCN(c2ccc(F)cc2)CC1	18µM*	9.2µM*	?	.	.	i
Cc1ccc(-c2nc3ncccn3c2N)cc1	?	-26%	?	19%	18%	i
COC(=O)C1CCN(C(=O)C2CC(=O)N(c3ccc(C)c(Cl)c3)C2)CC1 (stereo unspecified)	0%	-10%	i	7%	6%	i
CC(C)OCCCNC(=O)CSc1c2c(nc3ccc(Cl)cc13)CCCC2	?	23µM*	.	.	.	.
COc1cccc(C2=NOC(C(=O)NCc3ccc(F)cc3)C2)c1 (stereo unspecified)	12µM*	18µM*	?	-24%	?	i
Cc1ccccc1-c1nc(-c2ccc(NC(=O)c3ccc(Br)o3)cc2)no1	16µM*	?	i	12%	8%	i
O=C(CNC(=O)[C@@H]1Cc2ccccc2CN1)NCc1ccco1	-4%	10%	i	0%	0%	i
CCOc1cc(CNC(CC)CO)ccc1OCC(=O)Nc1cccc(C(F)(F)F)c1 (stereo unspecified)	?	26µM*	i	-17%	-1%	i
CCCc1oc2ccc(NS(=O)(=O)c3ccc(OCC)cc3)cc2c1C(=O)OCC	6.5µM*	5.8µM*	.	.	.	.
CC(C)NC(=O)COc1coc(CN2CCN(C(=O)c3ccco3)CC2)cc1=O	-17%	5%	i	-7%	3%	i
COc1cc(CC(=O)OCC(=O)c2c[nH]c3ccccc23)cc(OC)c1OC	?	?	i	-3%[9.24 µM]	-14%	?
CCCCC(C(=O)NC1CCCC1)N(C(=O)c1snc(C(N)=O)c1N)c1ccc(C)cc1 (stereo unspecified)	18µM*	?	i	0%	-10%	i
NS(=O)(=O)c1cc2c(cc1Cl)N[C@@H]([C@@H]1C[C@@H]3C=C[C@H]1C3)NS2(=O)=O	5%	-3%	.	.	.	.
COc1ccc(N2CCN(c3ccc(N4C(=O)COCC4=O)cc3[N+](=O)[O-])CC2)cc1	?	9.2µM*	?	0%	-12%	i
COc1cccc(NC(=O)Cn2c(=O)n(CCc3cccc(C)c3)c(=O)c3ccccc32)c1	-22%	-26%	i	.	.	i
O=C1c2ccccc2-c2n[nH]c3cccc1c23	8.9µM*	21µM*	?	-15%	?	?
O=c1[nH]c2cc3c(cc2cc1CN(Cc1nnnn1C1CCCC1)C1CCCC1)OCCO3	16µM*	26µM*	i	1%	-26%	23µM*
Cn1cccc1/C=N/N1CCN(Cc2ccccc2)CC1	-1%	-28%	i	13%	5%	i
Oc1cccc(/C=N/NC(=S)NCCN2CCOCC2)c1O	7.3µM*	5.8µM*	i	2%	-4%	?
CCCCC[C@@H](C)N1C[C@@H](COCc2ccccc2)Oc2cc(N3CCC[C@@H]3COC)ccc2S1(=O)=O	?	16µM*	i	-28%	-15%	i
CC(NC(=O)c1cccs1)c1nnc(SCc2ccc(Cl)cc2Cl)n1C (stereo unspecified)	?	16µM*	i	5%	-1%	i
SMILES	DT40 TDP1 CPT	DT40 TDP1 no CPT	KB-V1 MDR tox	HT1080NT lethal	HT1080 IDH1KD tx	KB-3-1 tox
Cc1ccccc1NS(=O)(=O)c1cc2c(cc1C)N(C)CCO2	-21%	?	?	5%	4%	i
CC1CCN(c2ccc(-c3cccc(NS(=O)(=O)c4ccc(Cl)s4)c3)nn2)CC1	8%	0%	i	.	.	i
COc1ccc(CNc2nc3c(c(=O)n(C)c(=O)n3C)n2Cc2ccccc2Cl)cc1	?	?	i	.	.	i
CC(=O)N/C(=C\c1ccccc1)C(=O)OCC(=O)Nc1cc(S(=O)(=O)N(C)C)ccc1Cl	?	-29%	i	-1%	-2%	i
C=C(C)CC1(NC(C)c2ccccc2)CCCCC1 (stereo unspecified)	23µM*	?	i	1%	-13%	i
COc1cc(/C=N/NC(=O)CC23CC4CC(CC(C4)C2)C3)cc(Br)c1OCC(=O)N(C)C	21µM*	18µM*	i	?	?	i
C/C(=N\NC(N)=O)c1ccc(Cl)s1	1%	4%	?	14%	3%	i
Cn1nc(C(C)(C)C)cc1C(=O)N1CCCCC1c1cc(C(=O)N2CCOCC2)no1 (stereo unspecified)	?	?	?	2%	16%	i
C=CCN(c1ccc(C(=O)Nc2ccc(C)cc2)cc1)S(C)(=O)=O	5%	-12%	i	5%	-5%	i
COc1ccccc1N1CCN(S(=O)(=O)c2ccc(F)c(C(=O)Nc3ccc(Cl)cc3C(F)(F)F)c2)CC1	?	21µM*	i	.	.	i
